Data reported in PubChem BioAssay (EPA / NIEHS).
Records with an inconclusive call do not appear. Active and inactive are the calls of the source. How the source made its calls: active means hit-call score of the fitted dose curve at least 0.9, where 1 is the maximum; inconclusive means response in the unintended direction; inactive means score below 0.9.

The molecules below were run against Luciferin 4-monooxygenase (Photinus pyralis) (UniProt P08659) (assay: CCTE_Simmons_QuantiLum_inhib_2: CCTE's Firefly Luciferase Inhibition Assay, Simmons Lab (AID 2283767);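 on AC50: potency for inhibitors that lower luciferase luminescence relative to DMSO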).
Luciferin 4-monooxygenase (Photinus pyralis), sequence (P08659 whole entry, looked up): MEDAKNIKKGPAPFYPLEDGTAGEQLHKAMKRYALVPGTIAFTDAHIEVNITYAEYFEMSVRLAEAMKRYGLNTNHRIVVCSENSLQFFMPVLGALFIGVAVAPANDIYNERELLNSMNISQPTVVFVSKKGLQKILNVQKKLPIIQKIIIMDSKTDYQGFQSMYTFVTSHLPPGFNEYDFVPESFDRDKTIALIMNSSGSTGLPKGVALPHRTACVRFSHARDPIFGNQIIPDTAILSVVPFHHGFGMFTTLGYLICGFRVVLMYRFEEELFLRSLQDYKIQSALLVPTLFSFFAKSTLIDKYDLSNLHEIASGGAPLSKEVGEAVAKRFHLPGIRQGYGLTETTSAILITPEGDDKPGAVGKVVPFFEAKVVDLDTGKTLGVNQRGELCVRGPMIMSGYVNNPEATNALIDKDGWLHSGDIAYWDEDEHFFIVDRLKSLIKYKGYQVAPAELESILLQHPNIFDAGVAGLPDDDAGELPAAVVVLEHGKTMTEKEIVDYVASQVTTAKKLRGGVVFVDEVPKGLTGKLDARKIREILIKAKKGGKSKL
Procedure, shortened: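 Recombinant firefly luciferase (5 ng/well, 200 mM potassium phosphate with 1 mg/ml BSA) was exposed to 8 concentrations from 5 nM to 87.5 uM (final, 0.5% DMSO) for 30 min at 37C in the dark. Loss of luminescence versus DMSO was read after injecting D-luciferin/ATP-analogue reagent.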

SMILES	outcome	AC50
Cc1ccc(S(=O)(=O)NC(=O)NN2CCCCCC2)cc1	inactive	–
c1ccc2cc3ccccc3cc2c1	inactive	–
CCc1ccc(O)c(C(C)(C)C)c1	inactive	–
CCCCCCCCCCCCCCCCOS(=O)(=O)O	inactive	–
C=CCc1cc(S(=O)(=O)c2ccc(O)c(CC=C)c2)ccc1O	inactive	–
Cn1cc[nH]c1=S	inactive	–
NNC(=O)c1ccncc1	inactive	–
NC(=O)N(O)[C@@H]1COc2cc(OCc3ccccc3)ccc21	–	2.1 µM (active)
C[C@@H](Oc1ccc(CNC(=O)c2cccnc2Oc2ccc3c(c2)OCO3)c(F)c1)C(=O)O	inactive	–
COS(C)(=O)=O	inactive	–
O=C(NO)C1(NS(=O)(=O)c2ccc(Oc3ccc(F)cc3)cc2)CCOCC1	inactive	–
CCn1nc(C)c2c1C(=O)NCC(c1ccc(O)cc1)=N2	–	15.8 µM (active)
Cc1cccc(O)c1C	inactive	–
